Laboratory results as given in the supplement of paper PMC7724964.

T1: SPRED2 1-124 WH1 (domain begin residue: 1, domain end residue: 124), Q7Z698
T1 chain: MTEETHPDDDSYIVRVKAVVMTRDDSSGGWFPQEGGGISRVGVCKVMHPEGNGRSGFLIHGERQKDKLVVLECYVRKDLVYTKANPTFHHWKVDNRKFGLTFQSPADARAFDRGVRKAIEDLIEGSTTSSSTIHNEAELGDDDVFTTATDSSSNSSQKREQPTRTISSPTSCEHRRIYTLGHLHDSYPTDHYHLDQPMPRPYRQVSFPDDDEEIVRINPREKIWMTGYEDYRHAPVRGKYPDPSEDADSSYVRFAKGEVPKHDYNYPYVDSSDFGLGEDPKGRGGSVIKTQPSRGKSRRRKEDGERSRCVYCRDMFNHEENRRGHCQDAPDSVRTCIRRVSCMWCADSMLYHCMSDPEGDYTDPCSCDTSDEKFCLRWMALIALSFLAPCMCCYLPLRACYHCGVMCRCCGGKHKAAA

T2: SPRED1 13-131 WH1 (domain begin residue: 13, domain end residue: 131), Q7Z699
T2 chain: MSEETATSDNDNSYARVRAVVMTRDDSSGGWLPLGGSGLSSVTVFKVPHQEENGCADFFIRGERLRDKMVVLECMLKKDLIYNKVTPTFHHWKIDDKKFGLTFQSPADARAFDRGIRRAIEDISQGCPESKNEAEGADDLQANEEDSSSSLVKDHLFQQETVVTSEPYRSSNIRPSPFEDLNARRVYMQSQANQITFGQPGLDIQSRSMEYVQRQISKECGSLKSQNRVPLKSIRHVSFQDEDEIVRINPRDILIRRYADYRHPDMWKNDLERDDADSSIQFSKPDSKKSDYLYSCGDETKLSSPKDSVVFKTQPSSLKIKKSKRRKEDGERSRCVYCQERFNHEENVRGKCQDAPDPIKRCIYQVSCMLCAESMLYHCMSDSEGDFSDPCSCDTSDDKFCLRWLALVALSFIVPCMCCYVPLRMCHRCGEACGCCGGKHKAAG

T3: SHC1 149-317 PID (domain begin residue: 149, domain end residue: 317), P29353
T3 chain: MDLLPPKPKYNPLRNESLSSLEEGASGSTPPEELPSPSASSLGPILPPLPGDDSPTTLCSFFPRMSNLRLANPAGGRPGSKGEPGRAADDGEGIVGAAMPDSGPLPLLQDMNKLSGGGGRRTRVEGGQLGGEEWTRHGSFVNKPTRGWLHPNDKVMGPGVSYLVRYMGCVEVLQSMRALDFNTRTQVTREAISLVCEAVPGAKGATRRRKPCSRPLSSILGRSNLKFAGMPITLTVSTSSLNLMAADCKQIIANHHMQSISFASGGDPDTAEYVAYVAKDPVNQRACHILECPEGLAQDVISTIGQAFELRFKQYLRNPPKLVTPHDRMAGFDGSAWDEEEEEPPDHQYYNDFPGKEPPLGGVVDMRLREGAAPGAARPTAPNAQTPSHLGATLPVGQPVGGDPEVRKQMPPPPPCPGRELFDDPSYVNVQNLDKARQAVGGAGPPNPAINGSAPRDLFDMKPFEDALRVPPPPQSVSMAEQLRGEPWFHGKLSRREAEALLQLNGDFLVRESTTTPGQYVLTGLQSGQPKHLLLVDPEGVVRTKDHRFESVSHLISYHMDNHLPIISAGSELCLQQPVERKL

T4: SND1 650-910 TUDOR+SNase (domain begin residue: 650, domain end residue: 910), Q7KZF4
T4 chain: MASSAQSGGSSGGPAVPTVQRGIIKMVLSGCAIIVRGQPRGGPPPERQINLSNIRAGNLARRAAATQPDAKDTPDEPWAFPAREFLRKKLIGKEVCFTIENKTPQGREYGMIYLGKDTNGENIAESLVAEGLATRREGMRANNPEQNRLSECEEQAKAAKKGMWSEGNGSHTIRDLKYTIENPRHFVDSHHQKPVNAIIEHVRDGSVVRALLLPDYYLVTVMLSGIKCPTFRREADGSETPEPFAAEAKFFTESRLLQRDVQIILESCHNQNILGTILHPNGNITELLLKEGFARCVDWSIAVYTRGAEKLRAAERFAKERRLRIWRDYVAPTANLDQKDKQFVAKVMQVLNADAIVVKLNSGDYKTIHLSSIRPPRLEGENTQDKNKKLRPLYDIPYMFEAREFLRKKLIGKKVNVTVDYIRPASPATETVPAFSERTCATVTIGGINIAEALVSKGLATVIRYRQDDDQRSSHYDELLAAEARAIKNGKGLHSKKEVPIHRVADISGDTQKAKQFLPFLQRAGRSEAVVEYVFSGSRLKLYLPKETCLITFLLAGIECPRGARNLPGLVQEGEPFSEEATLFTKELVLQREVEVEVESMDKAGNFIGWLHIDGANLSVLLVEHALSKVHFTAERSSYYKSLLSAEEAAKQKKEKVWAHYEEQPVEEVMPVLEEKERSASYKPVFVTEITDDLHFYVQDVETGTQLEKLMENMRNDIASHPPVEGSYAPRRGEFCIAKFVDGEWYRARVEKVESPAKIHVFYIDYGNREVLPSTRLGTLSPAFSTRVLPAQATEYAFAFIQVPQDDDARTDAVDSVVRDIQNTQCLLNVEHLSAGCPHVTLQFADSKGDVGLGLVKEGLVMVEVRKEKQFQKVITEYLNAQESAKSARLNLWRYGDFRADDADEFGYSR

T5: SPRED3 1-117 WH1 (domain begin residue: 1, domain end residue: 117), Q2MJR0
T5 chain: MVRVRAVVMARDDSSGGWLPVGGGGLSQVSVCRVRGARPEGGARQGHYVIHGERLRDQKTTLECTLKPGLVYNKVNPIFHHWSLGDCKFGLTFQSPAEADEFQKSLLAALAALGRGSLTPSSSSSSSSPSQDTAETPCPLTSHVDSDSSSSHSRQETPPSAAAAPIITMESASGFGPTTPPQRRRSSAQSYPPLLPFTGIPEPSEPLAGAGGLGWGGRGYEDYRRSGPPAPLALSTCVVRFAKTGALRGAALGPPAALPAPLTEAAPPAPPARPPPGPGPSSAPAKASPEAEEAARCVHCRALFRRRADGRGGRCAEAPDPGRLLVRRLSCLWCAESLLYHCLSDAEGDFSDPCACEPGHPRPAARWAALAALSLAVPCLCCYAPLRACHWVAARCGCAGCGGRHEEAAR

T6: SPAG1 615-745 TPR_1 (domain begin residue: 615, domain end residue: 745), Q07617
T6 chain: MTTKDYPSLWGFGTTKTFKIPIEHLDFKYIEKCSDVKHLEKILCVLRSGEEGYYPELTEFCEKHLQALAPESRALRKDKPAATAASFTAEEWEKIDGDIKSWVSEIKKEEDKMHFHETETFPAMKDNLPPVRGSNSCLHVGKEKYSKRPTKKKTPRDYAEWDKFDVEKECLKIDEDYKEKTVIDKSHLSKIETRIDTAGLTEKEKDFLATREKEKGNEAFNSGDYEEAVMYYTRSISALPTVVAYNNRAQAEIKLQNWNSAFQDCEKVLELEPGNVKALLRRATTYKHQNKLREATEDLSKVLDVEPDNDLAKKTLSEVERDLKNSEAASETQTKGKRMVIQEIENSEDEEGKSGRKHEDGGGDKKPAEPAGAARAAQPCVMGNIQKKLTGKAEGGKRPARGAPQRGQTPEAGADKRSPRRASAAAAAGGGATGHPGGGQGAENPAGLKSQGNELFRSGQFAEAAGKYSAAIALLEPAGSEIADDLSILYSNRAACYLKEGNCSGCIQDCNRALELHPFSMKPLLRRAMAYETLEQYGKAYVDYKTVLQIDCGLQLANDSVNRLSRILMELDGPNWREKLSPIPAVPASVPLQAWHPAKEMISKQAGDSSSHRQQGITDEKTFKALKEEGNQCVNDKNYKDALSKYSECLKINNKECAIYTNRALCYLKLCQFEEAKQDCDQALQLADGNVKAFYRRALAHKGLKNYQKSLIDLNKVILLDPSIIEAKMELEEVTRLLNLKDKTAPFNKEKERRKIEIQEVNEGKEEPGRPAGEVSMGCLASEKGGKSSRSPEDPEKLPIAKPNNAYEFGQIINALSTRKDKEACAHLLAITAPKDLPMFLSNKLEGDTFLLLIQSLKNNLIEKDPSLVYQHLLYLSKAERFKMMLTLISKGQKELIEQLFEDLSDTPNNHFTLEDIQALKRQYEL


Molecular target: T1, SPRED2 1-124 WH1 (domain begin residue: …
Test: phage ELISA signal ratio (GST-PRM binding over GST background); higher = stronger binding of peptide-phage to the PRM
Method in brief: (§1)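 Human peptide recognition domains were expressed in 96-well plates as fusions to the C-terminus of glutathione S-transferase (GST) and selected against an M13 phage library displaying randomized hexadecapeptides, cysteine-free and glycine-flanked, on the gene-8 major coat protein. Five selection rounds were run, and approximately 48 individual clones from rounds 4 and 5 were tested by phage ELISA. Each value is the ELISA signal on the GST-domain fusion divided by the signal on GST alone. Positive clones were sequenced.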

In order of falling “phage ELISA signal ratio” value:
1. GIVPWWHDSGDHWGPL  19.4
2. GAGELEWYPIWWDVTH  17.3
3. GYKLWETETSWWFVPA  14
4. PVQWGDWSYPYDLSGQ  12.6
5. HPIFNDAGGLQGWFSY  11.1
6. TWGWFDTGEAWSTMSM  10
7. AWFEGPFDTSHWQWEA  7.72
8. NLWPEVEPIMDNWQPS  6.67
9. SSMWWTDTGDMYLRPE  4.88

Molecular target: T2, SPRED1 13-131 WH1 (domain begin …
Test: as above
Method in brief: as §1

In the case of WATVSEWGDWTTVVFN, the “phage ELISA signal ratio” value is reported as 3.55.

Molecular target: T3, SHC1 149-317 PID (domain begin residue: …
Test: as above
Method in brief: as §1

In order of falling “phage ELISA signal ratio” value:
1. EWNKNLHWFEVFDQEV  20.3
2. WEGYYQFLVPDTHTSE  18.9
3. ESEGSHYWNYFADAIA  18.2
4. GPMIGWNQEYIFFSEH  16.2
5. HVQWINHSFMMDMPQN  15.5
6. QVDQGEYVYGFWWEVL  9.85
7. EWGIMDSEWWGRYYEM  6.81
8. PKWEFFQDHTQDHHNQ  6.37
9. LEEHWQWWVDDMMPME  4.84

Molecular target: T4, SND1 650-910 TUDOR+SNase (domain begin …
Test: as above
Method in brief: as §1

In order of falling “phage ELISA signal ratio” value:
1. PWDMIWDDPSWAPMLE  7.49
2. MNFMDIWDHMAIPPEQ  7.06
3. YDWFSAVVEDQWEKVS  6.56
4. GDYMSMLFMQEWGPFN  5.51
5. EELWDQWHSWVTEPDE  4.69

Molecular target: T5, SPRED3 1-117 WH1 (domain begin residue: …
Test: as above
Method in brief: as §1

In order of rising “phage ELISA signal ratio” value:
1. WEWKDYEKVVHFQDMK  3.38
2. LDWDWVQWHFDDAMRW  7.1
3. WMWDGLAVVHMVPESV  8.68
4. TPWWETTSTVMTYIKM  19.4

Molecular target: T6, SPAG1 615-745 TPR_1 (domain begin …
Test: as above
Method in brief: as §1

In the case of MDLLEQQMWQDYFLWH, the “phage ELISA signal ratio” value is reported as 3.83.
